This is part of a sample that, as a whole, favours compounds with a hit. Of some 79,000 tested, about 15% had one in any assay. Active and inactive are the calls of the source. Rule as the data show it: active = growth inhibition above about 70%; inactive = the rest.
Columns and labels:
[1] = NCI Yeast Anticancer Drug Screen. Data for the rad52 strain (AID 147);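 also: 0% = growth of vehicle-treated control cultures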; settings: S. cerevisiae rad52 mutant growth inhibition, active compounds read high
Procedure, shortened: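 Measured: yeast growth inhibition. System: strain with a defined DNA damage repair alteration. Reference: vehicle-treated control cultures.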

[2] = NCI Yeast Anticancer Drug Screen. Data for the rad50EPP+ strain (AID 151);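 also: 0% = growth of vehicle-treated control cultures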; settings: S. cerevisiae rad50 mutant strain, active compounds read high
Procedure, shortened: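 One strain with a rad50 alteration (rad50EPP+) was compound-treated, its growth then compared to that of vehicle controls.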

[3] = NCI Yeast Anticancer Drug Screen. Data for the mgt1 strain (AID 153); settings: S. cerevisiae mgt1 mutant growth inhibition, active compounds read high
Procedure, shortened: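 After exposure of the mgt1 yeast mutant to compound, growth was measured and reported as inhibition compared with vehicle controls.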

[4] = NCI Yeast Anticancer Drug Screen. Data for the rad50 strain (AID 155);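 also: 0% = growth of vehicle-only cultures of the same strain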; settings: S. cerevisiae rad50 strain growth inhibition, active compounds read high
Procedure, shortened: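 Compounds were tested on a yeast strain with an engineered DNA damage repair alteration; the reported value is growth inhibition normalised to vehicle treatment.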

[5] = NCI Yeast Anticancer Drug Screen. Data for the mec2-1 strain (AID 157); settings: S. cerevisiae mec2-1 strain, active compounds read high
Procedure, shortened: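 Test agents were screened against the mec2-1 yeast strain, with defined DNA repair or cell cycle alteration. Growth was scored as inhibition against vehicle-only controls.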

[6] = NCI Yeast Anticancer Drug Screen. Data for the rad14 strain (AID 159);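 also: 0% = growth of vehicle-treated control cultures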; settings: S. cerevisiae rad14 strain growth inhibition, active compounds read high
Procedure, shortened: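 Compound-treated yeast with a defined DNA-repair lesion; growth inhibition normalised to vehicle-treated cultures.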

[7] = NCI Yeast Anticancer Drug Screen. Data for the sgs1 mgt1 strain (AID 161);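 also: 0% = growth of cultures given vehicle only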; settings: S. cerevisiae sgs1 mgt1 strain, active compounds read high
Procedure, shortened: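 Genetically altered yeast, compound exposure, growth inhibition relative to vehicle.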

[8] = NCI Yeast Anticancer Drug Screen. Data for the CLN2oe strain (AID 163);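 also: 0% = growth of vehicle-only control cultures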; settings: S. cerevisiae CLN2oe strain, active compounds read high
Procedure, shortened: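 Here, growth inhibition in a cell-cycle-altered yeast strain after compound exposure was quantified against vehicle control growth.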

[9] = NCI Yeast Anticancer Drug Screen. Data for the cln2 rad14 strain (AID 165);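 also: 0% = growth equal to vehicle treated cultures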; settings: S. cerevisiae cln2 rad14 strain, active compounds read high
Procedure, shortened: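 Growth of compound-exposed yeast (cln2 rad14 genotype) measured and expressed as inhibition relative to vehicle.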

[10] = NCI Yeast Anticancer Drug Screen. Data for the bub3 strain (AID 167); settings: S. cerevisiae bub3 mutant strain, active compounds read high
Procedure, shortened: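 Growth of a checkpoint-deficient yeast mutant is measured after compound exposure. Values represent inhibition relative to vehicle.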

[11] = NCI Yeast Anticancer Drug Screen. Data for the wt2 strain (AID 169);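 also: 0% = growth of vehicle-treated yeast cultures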; settings: S. cerevisiae wt2 strain growth inhibition, active compounds read high
Procedure, shortened: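 Genetically defined yeast strains from a DNA-repair/cell-cycle panel were used. Compound-exposed yeast growth was measured, and the inhibition was calculated relative to vehicle treatment.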

[12] = NCI Yeast Anticancer Drug Screen. Data for the mlh1 strain (AID 171);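 also: 0% = growth of vehicle-treated control cultures of the same strain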; settings: S. cerevisiae mlh1 strain growth inhibition, active compounds read high
Procedure, shortened: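 Here the genetically defined yeast mutant is grown with each compound, and the extent to which its growth falls below that of vehicle-exposed cells is reported.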

[13] = NCI Yeast Anticancer Drug Screen. Data for the sgs1 strain (AID 173);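 also: 0% = growth of vehicle-only control cultures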; settings: S. cerevisiae sgs1 mutant, active compounds read high
Procedure, shortened: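 Relative growth inhibition, referenced to vehicle, was determined in a yeast strain with a defined alteration affecting DNA damage repair or cell cycle control after compound exposure.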

[14] = NCI Yeast Anticancer Drug Screen. Data for the mlh1 rad18 strain (AID 175); settings: S. cerevisiae mlh1 rad18 strain growth inhibition, active compounds read high
Procedure, shortened: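 In this whole-cell yeast screen, a strain with altered DNA damage repair is challenged with compound, and its growth is measured against matched vehicle-treated controls.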

[15] = NCI Yeast Anticancer Drug Screen. Data for the rad18 strain (AID 177); settings: S. cerevisiae rad18 mutant growth inhibition, active compounds read high
Procedure, shortened: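 Screen uses a yeast strain with a defined lesion in DNA damage repair; compound effect is read as loss of growth compared to untreated vehicle cultures.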

[16] = at 5.0 µM (retest, dose inferred, filed as 0.5)
[17] = at 50.0 µM (retest, dose inferred, filed as 5.0)

Measured: growth inhibition

CN(N=O)N1C(=O)SCC(c2ccccc2)(c2ccccc2)C1=O
inactive: [1]; at 1.2 µM -2% | [1]; at 3.7 µM 1% | [1]; at 11.0 µM 6% | [1]; at 33.0 µM 16% | [1]; at 100.0 µM 42% | [2]; at 1.2 µM -4% | [2]; at 3.7 µM 0% | [2]; at 11.0 µM 0% | [2]; at 33.0 µM 2% | [2]; at 100.0 µM 3% | [3]; at 1.2 µM -1% | [3]; at 3.7 µM 1% | [3]; at 11.0 µM 1% | [3]; at 33.0 µM -1% | [3]; at 100.0 µM 3% | [4]; at 1.2 µM 3% | [4]; at 3.7 µM 4% | [4]; [16] -26% | [4]; at 11.0 µM 13% | [4]; at 33.0 µM 11% | [4]; [17] 66% | [4]; at 50.0 µM 56% | [4]; at 100.0 µM 37% | [5]; at 1.2 µM 0% | [5]; at 3.7 µM 1% | [5]; [16] 10% | [5]; at 11.0 µM 1% | [5]; at 33.0 µM 5% | [5]; [17] 40% | [5]; at 50.0 µM 32.2% | [5]; at 100.0 µM 27% | [6]; at 1.2 µM 1% | [6]; at 3.7 µM -5% | [6]; at 11.0 µM -3% | [6]; at 33.0 µM -10% | [6]; at 100.0 µM -4% | [7]; [16] 9% | [7]; [17] 64% | [7]; at 50.0 µM 48.5% | [8]; at 1.2 µM -1% | [8]; at 3.7 µM 4% | [8]; at 11.0 µM 4% | [8]; at 33.0 µM 2% | [8]; at 100.0 µM 9% | [9]; [16] -26% | [9]; [17] 16% | [9]; at 50.0 µM 10.7% | [10]; at 1.2 µM -2% | [10]; at 3.7 µM 1% | [10]; [16] 3% | [10]; at 11.0 µM 12% | [10]; at 33.0 µM 15% | [10]; at 50.0 µM 66.2% | [10]; at 100.0 µM 26% | [11]; at 1.2 µM -1% | [11]; at 3.7 µM -1% | [11]; at 11.0 µM -1% | [11]; at 33.0 µM 1% | [11]; at 100.0 µM 11% | [12]; at 1.2 µM 3% | [12]; at 3.7 µM -1% | [12]; at 11.0 µM 1% | [12]; at 33.0 µM 2% | [12]; at 100.0 µM -8% | [13]; at 1.2 µM -1% | [13]; at 3.7 µM 0% | [13]; at 11.0 µM 5% | [13]; at 33.0 µM 13% | [13]; at 100.0 µM 35% | [14]; [16] -7% | [15]; at 1.2 µM -1% | [15]; at 3.7 µM -3% | [15]; at 11.0 µM 8% | [15]; at 33.0 µM 28%
active: [10]; [17] 70% | [14]; [17] 71% | [14]; at 50.0 µM 84.5% | [15]; at 100.0 µM 72%

From PubChem BioAssay (NCI)
